Source: PubChem BioAssay
TIM10 inh – TIM10 yeast growth inhibition. S. cerevisiae TIM10 strain growth, BacTiter-Glo luminescence, 24 h. inhibition, % at 10 µM. actives 1.4% (n = 330,000);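 active = inhibition of 40% or more at the single tested concentration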;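 note: wild-type TIM10 isogenic control strain grown at permissive 25 °C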
Mdm2 MdmX PPI – human Mdm2/MdmX binding inhibition | O15151+Q00987 | SaOS-2 split-luciferase Mdm2/MdmX complementation, luminescence | inhibition, % at 8 µM | actives 3% (n = 330,000) | AID 485346;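 active = inhibition of at least 50% at 8 µM in the primary screen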
tim23-1 inh – inhibits growth of tim23-1 mutant yeast; S. cerevisiae tim23-1 growth, BacTiter-Glo luminescence, 24 h; inhibition, % at 20 µM; actives 1.3% (n = 330,000);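 active = growth inhibition of the mutant yeast at or above 50%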;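 note: temperature-sensitive mutant grown at 25 °C; plate controls were DMSO-treated mutant yeast for no effect and medium wells lacking yeast for full effect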
tim10-1 inh – inhibits growth of tim10-1 mutant yeast; inhibition, % at 20 µM; actives 2.2% (n = 330,000); S. cerevisiae tim10-1 ts strain growth, BacTiter-Glo, 24 h;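 active = inhibition of at least 40%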;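 note: mutant grown at 25 °C; 0% = DMSO wells with yeast and 100% = wells holding no yeast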
MPTP inh – inhibitors of mitochondrial permeability transition pore | isolated mouse mitochondria, Ca2+ swelling absorbance, 30 min | inhibition, % at 10 µM | actives 1.4% (n = 360,000) | AID 602449;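 active = inhibition of 50% or more, scaled per plate between neutral and stimulator controls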;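 note: 0% = DMSO wells given calcium and 100% = 1 mM EGTA wells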
MPTP counter – membrane potential counter-screen of mitochondrial pore inhibitors; shares compounds with MPTP inh; isolated mitochondria, Rhodamine 123 fluorescence; inhibition, % at 10 µM; actives 78% (n = 5,000); AID 624504; in the data active = inhibition above about 22%;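 note: 0% = DMSO vehicle and 100% = positive control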
MPTP swell DR – MPTP inhibition, dose response swelling confirmation | shares compounds with MPTP inh | isolated mitochondria swelling, absorbance | IC50, µM | actives 58% (n = 780) | AID 651561; in the data active = IC50 below about 20 µM
MPTP cs DR – active in counter-screen for permeability transition pore inhibitors | shares compounds with MPTP inh | isolated mitochondria counterscreen, fluorescence read-out | IC50, µM | actives 49% (n = 780) | AID 651564; in the data active = IC50 below about 80 µM
Active calls of the source: *. Hits are enriched below; roughly 6.3% of the tested compounds scored in any of these assays.

For CCN1CCN(c2ccc(NC(=O)c3ccc(C#N)cc3F)cc2Cl)CC1 the results were TIM10 inh -29, Mdm2 MdmX PPI -13, tim23-1 inh -33, tim10-1 inh -9 and MPTP inh 5.
`C=CCn1c(SCC(=O)NC2CCCC2)nc2ccccc21` gave MPTP inh -2.
For COc1ccc(OCCCCc2c(C)n[nH]c2C)cc1 the results were TIM10 inh 13, Mdm2 MdmX PPI 14, tim23-1 inh 9, tim10-1 inh 5, MPTP inh 51* and MPTP counter 36*.
Screening CN1CCN(c2cc(=O)n(C3CCCCC3)c(=O)[nH]2)CC1 returned TIM10 inh -4, Mdm2 MdmX PPI -7, tim23-1 inh 14, tim10-1 inh 7 and MPTP inh -1.
Screening COc1cc(C(=O)N(C)CC2CCN(CCc3cccc(C(F)(F)F)c3)CC2)ccc1C returned TIM10 inh 6, Mdm2 MdmX PPI 34, tim23-1 inh -10, tim10-1 inh 1, MPTP inh 81*, MPTP counter 1, MPTP swell DR 7.6* and MPTP cs DR 25*.
`O=[N+]([O-])c1ccc(O)c(CSc2nnnn2-c2ccccc2)c1` gave TIM10 inh -1, Mdm2 MdmX PPI -6, tim23-1 inh 7, tim10-1 inh 5, MPTP inh 78* and MPTP counter 93*.
`CN(C)C(=O)c1cc2c(c(-c3cccc(-c4ccccc4F)c3)n1)[C@@H](CCO)N(S(C)(=O)=O)C2` gave MPTP inh -1.
`Cc1ccc(C23CC4CC(CC(NC(=O)N5CCN(C)CC5)(C4)C2)C3)cc1` gave TIM10 inh 12, Mdm2 MdmX PPI 27, tim23-1 inh 19, tim10-1 inh 24, MPTP inh 71*, MPTP counter -12, MPTP swell DR 16* and MPTP cs DR >80.
`Cc1cc(C)c2nc(SCCc3ccccc3)nc(C)c2c1` gave TIM10 inh 14, Mdm2 MdmX PPI -9, tim23-1 inh 18, tim10-1 inh 23, MPTP inh 71*, MPTP counter -6, MPTP swell DR inactive and MPTP cs DR >80.
For NC(=O)N/N=C/c1sc(=O)n(-c2ccccc2)c1Cl the results were TIM10 inh 11, Mdm2 MdmX PPI 20, tim23-1 inh 14, tim10-1 inh 10 and MPTP inh 2.
For Cc1cnc(NC(=O)Nc2ccc(Cl)cc2)s1 the results were TIM10 inh 24, Mdm2 MdmX PPI -81, tim23-1 inh 22, tim10-1 inh 24, MPTP inh 82* and MPTP counter 86*.
`C[n+]1cccc(/C=N/Nc2nc(Cl)c(C#N)c(Cl)c2Cl)c1` gave TIM10 inh 11, Mdm2 MdmX PPI 27, tim23-1 inh 4, tim10-1 inh -6, MPTP inh 65* and MPTP counter 64*.
`COc1ccc(C(=O)c2sc(Nc3ccccc3)c(C(=O)Nc3ccc(OC)c(OC)c3)c2N)cc1` gave TIM10 inh 17, Mdm2 MdmX PPI 6, tim23-1 inh 1, tim10-1 inh 4 and MPTP inh 0.
Screening N#C/C(=C\c1ccc(Sc2ccc(Cl)cc2)o1)c1nc2ccccc2[nH]1 returned MPTP inh 106* and MPTP counter 69*.
Screening CC(C)Cc1ccc(C(C)C(=O)Nc2cccnc2)cc1 (configuration not stated) returned TIM10 inh -16, Mdm2 MdmX PPI 14, tim23-1 inh -4, tim10-1 inh -19, MPTP inh 85* and MPTP counter 79*.
Screening Cc1ccc(C)c(NC(=O)c2cc(-c3cc(C)ccc3O)n[nH]2)c1 returned TIM10 inh 7, Mdm2 MdmX PPI -45, tim23-1 inh 12, tim10-1 inh 16 and MPTP inh 0.
`CCN1CCN(c2nc3c(c(=O)[nH]c(=O)n3C)n2Cc2cccc(C)c2)CC1` gave MPTP inh 1.
For Cn1c(N=Nc2ccc(N3CCOCC3)cc2)[n+](C)c2ccccc21 the results were MPTP inh 81* and MPTP counter 25*.
For COc1cc(/C=N/Nc2nc(Nc3ccccc3)nc(N3CCCCC3)n2)ccc1OCC(=O)O the results were TIM10 inh 22, Mdm2 MdmX PPI 15, tim23-1 inh 12, tim10-1 inh 38 and MPTP inh 6.
Screening CNc1ncnc2c1ncn2[C@H]1CN(Cc2cccnc2)C[C@@H](CO)O1 returned MPTP inh 2.
CCOC(=O)CSc1nnc(NCC(=O)OC(C)C)c(=O)[nH]1 was read as TIM10 inh -1, Mdm2 MdmX PPI 1, tim23-1 inh 13, tim10-1 inh 19, MPTP inh 63*, MPTP counter -2, MPTP swell DR >100 and MPTP cs DR >80.
`COCCNc1nc(NCC2CCCCC2)c2sc(-c3ccccc3)cc2n1` gave MPTP inh 70* and MPTP counter 93*.
For CCN(CC)S(=O)(=O)c1ccc(S(=O)(=O)Nc2ccc3c(c2)oc2ccccc23)cc1 the results were TIM10 inh 15, Mdm2 MdmX PPI 20, tim23-1 inh 21, tim10-1 inh 31, MPTP inh 60* and MPTP counter 84*.
COC(=O)c1ccc2nc(NC(=O)CN3C(=O)CCC3=O)sc2c1 was read as TIM10 inh 3, Mdm2 MdmX PPI 10, tim23-1 inh -3, tim10-1 inh 9 and MPTP inh -1.
Cc1ccc(C)c(-c2csc(NC(=O)C3=COCCO3)n2)c1 was read as TIM10 inh 13, Mdm2 MdmX PPI 2, tim23-1 inh 29, tim10-1 inh 20 and MPTP inh 0.
For NC(=S)NNC(=O)Nc1ccc(Cl)c(Cl)c1 the results were TIM10 inh -9, Mdm2 MdmX PPI -6, tim23-1 inh 9, tim10-1 inh 26, MPTP inh 72* and MPTP counter 70*.
CCOC(=O)C(NC(=O)c1ccccc1)C(C)(C)SCc1ccccc1 (configuration not stated) was read as MPTP inh 0.
Screening Oc1c(Br)cc(Br)cc1CNc1ccc(F)cc1 returned TIM10 inh 22, Mdm2 MdmX PPI -4, tim23-1 inh 21, tim10-1 inh 35, MPTP inh 78* and MPTP counter 81*.
